This excerpt belongs to a sample that is enriched for hits.
STK33 inh = human STK33 kinase inhibition | Q9BYT3 | ADP-Glo luminescence, MBP substrate | inhibition, % at 12.5 µM | actives 0.44% (n = 27,000) | AID 2322; in the data active = inhibition above about 20%; inconclusive = no clear call, values can overlap the other calls
Target sequence (Q9BYT3 whole entry, looked up): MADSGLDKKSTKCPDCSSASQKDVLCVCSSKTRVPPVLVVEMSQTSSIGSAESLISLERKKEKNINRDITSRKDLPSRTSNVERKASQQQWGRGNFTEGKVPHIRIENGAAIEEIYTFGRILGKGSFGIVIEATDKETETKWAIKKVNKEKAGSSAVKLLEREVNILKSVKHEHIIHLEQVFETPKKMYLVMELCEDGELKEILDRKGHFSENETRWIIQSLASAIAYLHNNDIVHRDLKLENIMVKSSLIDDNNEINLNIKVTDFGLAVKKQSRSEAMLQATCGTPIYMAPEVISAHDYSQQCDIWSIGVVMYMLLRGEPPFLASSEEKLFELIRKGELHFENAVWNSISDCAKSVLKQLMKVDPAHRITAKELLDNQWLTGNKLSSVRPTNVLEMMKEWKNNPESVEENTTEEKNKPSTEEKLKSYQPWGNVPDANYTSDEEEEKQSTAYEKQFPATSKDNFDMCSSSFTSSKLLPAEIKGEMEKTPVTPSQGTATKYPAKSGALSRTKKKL
NOMO-1 viab = STK33 inhibitor candidate reducing NOMO-1 cell viability; actives 7.5% (n = 37,000); inhibition, % (concentration not given with the values); AID 2330; NOMO-1 AML viability, CellTiter-Glo luminescence, 72 h; in the data active = inhibition above about 80%; inconclusive = no clear call, values can overlap the other calls
MITF inhib = blocks MITF activity; AID 2240; TRPM1 promoter luciferase, luminescence, 24 h; actives 0.28% (n = 37,000); inhibition, % (test concentration not listed); in the data active = inhibition above about 85%; inconclusive = no clear call, values can overlap the other calls; inactive = below about 68%;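 also: human melanocyte line stably carrying TRPM1 promoter luciferase reporter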
p53 PUMA act = restores mutant p53 pathway signaling in SW480 cells; SW480 PUMA-promoter luciferase, p53 mutant reactivation; activation, % at 9.98 µM; actives 1.5% (n = 28,000); in the data active = activation above about 52%; inconclusive = no clear call, values can overlap the other calls
* hit, by the source's call.

`O=C(O)c1cccc(COc2ccc(CO)cc2Cl)c1` gave STK33 inh -4, NOMO-1 viab 30, MITF inhib 89* and p53 PUMA act -87.
`NC(=O)Cc1ccc(O)c(Cl)c1` gave STK33 inh -1, NOMO-1 viab -8, MITF inhib 4 and p53 PUMA act 7.
Screening O=C1CC(c2ccccc2)Oc2cc(O)cc(O)c21 (configuration not stated) returned STK33 inh 0, NOMO-1 viab 10, MITF inhib -30 and p53 PUMA act 24.
Screening CCOc1ccc(NC(=O)CSc2ncccn2)cc1 returned STK33 inh 3, NOMO-1 viab 1, MITF inhib -98 and p53 PUMA act 54*.
For COc1ccc(-c2cc(=O)c3ccccc3o2)cc1 the results were STK33 inh 8, NOMO-1 viab 23, MITF inhib 4 and p53 PUMA act 43.
For CC(C)(C)c1ccc(C(O)CCCN2CCC(C(O)(c3ccccc3)c3ccccc3)CC2)cc1 (configuration not stated) the results were STK33 inh 0, NOMO-1 viab 142* and MITF inhib -3.
`CC1(C)CC[C@]2(C(=O)O[C@@H]3O[C@H](CO)[C@@H](O)[C@H](O)[C@H]3O)CC[C@]3(C)C(=CCC4[C@@]5(C)CC[C@H](O[C@@H]6O[C@H](C(=O)O)[C@@H](O)[C@H](O)[C@H]6O)C(C)(C)C5CC[C@]43C)C2C1` (some centres not stated) gave STK33 inh -5, NOMO-1 viab 115* and MITF inhib 20.
`C[C@@H]1CN([C@@H](C)CO)C(=O)Cc2cc(NC(=O)Nc3cccc4ccccc34)ccc2O[C@@H]1CN(C)Cc1ccc(C(F)(F)F)cc1` gave STK33 inh 4, NOMO-1 viab 117* and MITF inhib 38.
For c1ccc2sc(SCc3nc4c5c6c(sc5ncn4n3)CCCC6)nc2c1 the results were STK33 inh -1, NOMO-1 viab 27, MITF inhib 28 and p53 PUMA act 3.
COc1ccc(CN2C(=O)C(O)(CC(=O)c3ccc(Cl)cc3)c3ccccc32)cc1OC (configuration not stated) was read as STK33 inh -4, NOMO-1 viab 112*, MITF inhib 3 and p53 PUMA act 14.
COC(=O)c1c(NC(=S)Nc2cccc(NC(C)=O)c2)sc(C)c1C was read as STK33 inh 4 and p53 PUMA act 2.
`C[C@@H]1CN([C@@H](C)CO)C(=O)Cc2cc(NC(=O)CCCCCC(=O)Nc3ccccc3N)ccc2O[C@@H]1CN(C)CC1CCCCC1` gave NOMO-1 viab 136* and MITF inhib 5.
`Cc1nn(Cc2cccc(C(=O)Nc3ccccc3F)c2)c(C)c1Cl` gave STK33 inh 0, NOMO-1 viab -2, MITF inhib -45 and p53 PUMA act 29.
Screening Cc1ccc(NC(=O)CSc2nnnn2-c2ccc(F)cc2)cc1C returned STK33 inh -1, NOMO-1 viab -11, MITF inhib 23 and p53 PUMA act -3.
For C[C@H]1CN([C@@H](C)CO)C(=O)Cc2cc(NC(=O)Nc3ccc(F)cc3)ccc2O[C@@H]1CN(C)Cc1ccc(C(=O)Nc2ccccc2N)cc1 the results were NOMO-1 viab 62 and MITF inhib -22.
Screening C[C@H]1CN([C@@H](C)CO)C(=O)c2cc(NC(=O)NC3CCCCC3)ccc2O[C@H]1CN(C)Cc1ccc2c(c1)OCO2 returned NOMO-1 viab 102*, MITF inhib -3 and p53 PUMA act -24.
`CC1(C)CC[C@@]2(C(=O)O[C@@H]3O[C@H](CO)[C@@H](O)[C@H](O)[C@H]3O)C(C1)C1=CCC3[C@@]4(C)CC[C@@H](O[C@@H]5O[C@H](C(=O)O)[C@@H](O[C@@H]6OC[C@@H](O)[C@H](O)[C@H]6O)[C@H](O[C@@H]6OC[C@](O)(CO)[C@H]6O)[C@H]5O)C(C)(C)C4CC[C@@]3(C)[C@]1(C)C[C@H]2O` (some centres not stated) gave STK33 inh -1, NOMO-1 viab 5, MITF inhib -1 and p53 PUMA act 1.
Screening COc1cc2nccc(Oc3ccc(NC(=O)Nc4ccc(F)cc4F)c(F)c3)c2cc1OC returned p53 PUMA act -62.
Screening CN(c1cccc(NC(=O)Cc2ccccc2[N+](=O)[O-])c1)S(C)(=O)=O returned STK33 inh 5, NOMO-1 viab 18, MITF inhib -17 and p53 PUMA act -4.
C[C@@H]1CN([C@H](C)CO)C(=O)Cc2cc(NC(=O)CCCCCC(=O)Nc3ccccc3N)ccc2O[C@H]1CN(C)Cc1ccc(Oc2ccccc2)cc1 was read as NOMO-1 viab 125* and MITF inhib -1.
`COc1ccc(NC(=O)Nc2cccc3c2O[C@@H](CN(C)Cc2ccc(C(F)(F)F)cc2)[C@@H](C)CN([C@H](C)CO)C3=O)cc1` gave NOMO-1 viab 45 and MITF inhib 9.
For CC1(C)CC(=O)C=C(Sc2nc3cc(Cl)ccc3s2)C1 the results were STK33 inh 3, NOMO-1 viab 120* and MITF inhib inconclusive.
C[C@H]1CN([C@@H](C)CO)C(=O)Cc2cc(NC(=O)Cc3cn(C)c4ccccc34)ccc2O[C@H]1CN(C)Cc1ccc(C(=O)Nc2ccccc2N)cc1 was read as NOMO-1 viab 120* and MITF inhib 19.
